Experimental data published in PubChem BioAssay (NCATS).
“And” between values parts separate entries of the source, which are not always exact repeats. Identical values can stand only once. Results filed as inconclusive are left out. A number with no mark means an inactive call. The source made the active and inactive calls. Calls follow the shape of the dose curve; as a rule, active = well fitted activation curve with a large enough effect; inconclusive = small, poorly fitted or top-dose-only effect; inactive = no such curve, though single readings can be large or run the other way.

Target: Cellular tumor antigen p53 (Homo sapiens) (UniProt P04637)
Assay: Primary qHTS for small molecule compounds that upregulate eGFP-tagged delta133p53alpha (in N-terminal) cells. (AID 2060322); also: nearly all actives have a fitted effect of over 75% in size;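 as to activation: series mostly up to about 56 µM; 0% = DMSO vehicle and 100% = reference activator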
Details: NCI-H358 eGFP-delta133p53alpha fluorescence, 24 h; activation: stronger effect = higher value
Method in brief: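 NCI-H358 cells pre-induced 24 h with 10 ng/ml doxycycline to express N-terminal eGFP-delta133p53alpha, then dosed 24 h at 37C without doxycycline; fixed, Hoechst-stained, GFP intensity by laser scanning cytometry, normalized to DMSO (0%) and 57.5 uM 5-azacytidine (100%).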
Potency is read from the fitted curve at half-maximal effect.

Chain of Cellular tumor antigen p53 (Homo sapiens) (P04637 whole entry, looked up): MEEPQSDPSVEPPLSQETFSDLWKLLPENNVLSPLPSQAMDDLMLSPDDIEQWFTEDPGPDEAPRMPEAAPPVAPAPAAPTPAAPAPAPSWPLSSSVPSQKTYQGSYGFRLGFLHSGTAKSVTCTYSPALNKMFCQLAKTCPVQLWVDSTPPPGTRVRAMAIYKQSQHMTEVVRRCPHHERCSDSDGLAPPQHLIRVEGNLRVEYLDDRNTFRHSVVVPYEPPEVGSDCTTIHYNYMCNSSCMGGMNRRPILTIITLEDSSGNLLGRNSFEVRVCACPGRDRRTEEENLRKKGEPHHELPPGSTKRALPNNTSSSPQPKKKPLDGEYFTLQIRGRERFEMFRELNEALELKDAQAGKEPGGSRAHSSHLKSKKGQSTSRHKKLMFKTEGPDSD

| Structure (SMILES) | activation | Potency |
| --- | --- | --- |
| Nc1ncnc2nc[nH]c12 | 18.4% |  |
| CC1(C)O[C@@H]2C[C@H]3[C@@H]4CCC5=CC(=O)C=C[C@]5(C)[C@@H]4[C@@H](O)C[C@]3(C)[C@]2(C(=O)CO)O1 | 10.4% |  |
| O=C(N[C@H](CO)[C@H](O)c1ccc([N+](=O)[O-])cc1)C(Cl)Cl | 15.3% and -2.04% |  |
| Cc1ccc(C(C)C)c(O)c1 | -8.47% |  |
| CC(=O)OCC(=O)[C@@]12N=C(C)O[C@H]1C[C@H]1[C@@H]3CCC4=CC(=O)C=C[C@]4(C)[C@@H]3[C@@H](O)C[C@@]12C | -1.97% |  |
| O=C(Nc1ncc([N+](=O)[O-])s1)c1cccs1 | 10% |  |
| O=C(Nc1ccccc1)Nc1ccc(-c2ccc(C(=O)[C@H]3CCC[C@H]3C(=O)O)cc2)cc1 | -3.35% |  |
| C[C@H](CCC(=O)O)[C@H]1CC[C@H]2[C@H]3[C@@H](CC[C@]12C)[C@@]1(C)CC[C@@H](O)C[C@H]1C[C@@H]3O | -8.06% |  |
| NS(=O)(=O)c1ccc(Cl)c(S(N)(=O)=O)c1 | -10% |  |
| c1ccc(OCc2ccc(CCCN3CCOCC3)cc2)cc1 | -7.53% |  |
| CN1CCCC(CC2c3ccccc3Sc3ccccc32)C1 (configuration not stated) | 14.2% |  |
| CC=CC(=O)N(CC)c1ccccc1C | -8.73% |  |
| CN1C(C)(C)CCCC1(C)C | 0% |  |
| NS(=O)(=O)c1cc(C(=O)O)cc(N2CCCC2)c1Oc1ccccc1 | -9.6% |  |
| NC(=O)C(c1ccccc1)(c1ccccc1)[C@@H]1CCN(CCc2ccc3c(c2)CCO3)C1 |  | 19.5 µM (active) |
| CCCN(CCC)S(=O)(=O)c1ccc(C(=O)O)cc1 | 8.47% |  |
| COc1cc2c(cc1O)CCC1C2CC[C@@]2(C)C1CC[C@@H]2O (some centres not stated) | 27.6% |  |
| CC(=O)O[C@]1(C(C)=O)CC[C@@H]2[C@@H]3C[C@H](C)C4=CC(=O)CC[C@]4(C)[C@H]3CC[C@@]21C | 17.1% |  |
| NC(=O)c1nnn(Cc2cc(Cl)c(C(=O)c3ccc(Cl)cc3)c(Cl)c2)c1N | -8.58% |  |
| C=CCSCC1Nc2cc(Cl)c(S(N)(=O)=O)cc2S(=O)(=O)N1 (configuration not stated) | -36.8% |  |
| CC(C)C(C)(C)C(C)(C)C(C)(C)S | 5.08% |  |
| CCOC(=O)/C=C(C)/C=C/C=C(C)/C=C/c1c(C)cc(OC)c(C)c1C | 9.6% |  |
| NC[C@H]1O[C@H](O[C@H]2[C@H](O)[C@@H](O[C@H]3O[C@H](CO)[C@@H](O)[C@H](N)[C@H]3O)[C@H](N)C[C@@H]2N)[C@H](N)[C@@H](O)[C@@H]1O | -10.7% |  |
| NC(=O)CC[C@@H]1NC(=O)[C@H](Cc2ccccc2)NC(=O)[C@H](Cc2ccc(O)cc2)NC(=O)CCSSC[C@@H](C(=O)N2CCC[C@H]2C(=O)N[C@@H](CCCN=C(N)N)C(=O)NCC(N)=O)NC(=O)[C@H](CC(N)=O)NC1=O | -3.35% |  |
| O=C(C=Cc1c(C(=O)O)[nH]c2cc(Cl)cc(Cl)c12)Nc1ccccc1 | 33.2% |  |
| CC(COc1ccccc1)NN (configuration not stated) | 6.69% |  |

| Structure (SMILES) | activation | Potency |
| --- | --- | --- |
| CC(C)(C)C(=O)OCOC(=O)[C@@H]1N2C(=O)[C@@H](NC(=O)[C@H](N)c3ccccc3)[C@H]2SC1(C)C | 7.53% |  |
| CCCCCCCCCCCCCCCC[N+](C)(C)CCN(Cc1ccc(OC)cc1)c1ncccn1 |  | 34.7 µM (active) |
| NC[C@H]1O[C@H](O[C@H]2[C@@H](O)[C@@H](O[C@H]3O[C@H](CO)[C@@H](O)[C@H](N)[C@@H]3O)[C@H](N)C[C@@H]2N)[C@H](N)C[C@H]1O | 25.5% |  |
| CC(=O)Oc1cccc(C)c1 | -28.8% |  |
| CC(=O)ON=C1C(c2c(O)[nH]c3cc(Br)ccc23)=Nc2ccccc21 | 53.3% |  |
| NS(=O)(=O)c1cc(-c2nn[nH]n2)c(NCc2cccs2)cc1Cl | 5.02% |  |
| O=S(=O)(N=Cc1c(O)ccc2ccccc12)c1cccs1 | 11.3% |  |
| COc1ccc(S(=O)(=O)N2c3ccc(Cl)cc3[C@@](O)(c3ccccc3Cl)[C@H]2C(=O)N2CCC[C@@H]2C(N)=O)cc1OC | -10.9% |  |
| CCCCC/C=C\C/C=C\CCCCCCCC(=O)NC(C)c1ccccc1 (configuration not stated) | 0% |  |
| O=C(COCCOCCOCC(=O)Nc1c(I)cc(I)c(C(=O)O)c1I)Nc1c(I)cc(I)c(C(=O)O)c1I | 10% |  |
| O=C(c1ccccc1)c1ccccc1 | 16.4% |  |
| C[C@@H]1C[C@H]2[C@@H]3CCC4=CC(=O)C=C[C@]4(C)[C@@]3(F)[C@@H](O)C[C@]2(C)[C@@]1(O)C(=O)COC(=O)c1ccncc1 | -8.37% |  |
| C[N+](C)(C)CC[N+]1(C)Cc2c(Cl)c(Cl)c(Cl)c(Cl)c2C1 | -1.69% |  |
| C/C(=N/NC(=O)c1ccncc1)C(=O)O | 7.34% |  |
| O=C1Nc2ccc(I)cc2C1=Cc1cc(Br)c(O)c(Br)c1 |  | 24.3 µM (active) |
| CCCCOc1ccc(C(=O)CCN2CCCCC2)cc1 | 10.9% |  |
| Cc1ccc(NC2=CC(=O)c3sc(C)nc3C2=O)cc1 |  | 3.85 µM (active) |
| CC(C)(Oc1ccc(Cl)cc1)C(=O)O | -18.4% |  |
| CC(C)n1c(/C=C/[C@@H](O)C[C@@H](O)CC(=O)O)c(-c2ccc(F)cc2)c2ccccc21 | -1.69% |  |
| CCCCC/C(C=O)=C\c1ccccc1 | 19.8% |  |
| Cc1ccc(Cl)c(OCC(O)CNC(C)(C)C)c1 (configuration not stated) | -2.51% |  |
| O=C(NCc1ccccc1)[C@H](Cc1ccccc1)NC(=O)[C@@H]1O[C@@H]1C(=O)NCCc1ccc(O)cc1 | 16.6% |  |
| Oc1cn2c(n1)Nc1ccc(Cl)c(Cl)c1C2 | -8.37% |  |
| CCN(CC)CCOC(=O)C(Cc1cccc2ccccc12)CC1CCCO1 (configuration not stated) | -0.837% |  |
| CCN(CC)CC(=O)OCC(=O)[C@@]1(O)CC[C@H]2[C@@H]3CCC4=CC(=O)CC[C@]4(C)[C@H]3[C@@H](O)C[C@@]21C | -4.18% |  |
| CCCSc1ccc2nc(NC(=O)OC)[nH]c2c1 | 6.69% |  |

| Structure (SMILES) | activation | Potency |
| --- | --- | --- |
| N[C@@H](C(=O)N[C@@H]1C(=O)N2C(C(=O)O)=C(Cl)CS[C@H]12)c1ccccc1 | -19.2% and 26.9% |  |
| O=C1CC2(CCCC2)CC(=O)N1CCNCC1COc2ccccc2O1 (configuration not stated) | -5.86% |  |
| CC(=O)[C@H]1CC[C@H]2[C@@H]3C[C@H](C)C4=CC(=O)CC[C@]4(C)[C@H]3[C@@H](O)C[C@]12C | -15.9% |  |
| Cc1cc(-n2nc3ccc(Cl)cc3n2)c(O)c(C(C)(C)C)c1 | 19.8% |  |
| C[C@@H](O)[C@H]1C(=O)N2C(C(=O)O)=C(S[C@@H]3CN[C@H](C(=O)N(C)C)C3)[C@H](C)[C@H]12 | 7.34% |  |
| CC=CCC(C)C(O)C1C(=O)NC(CC)C(=O)N(C)CC(=O)N(C)C(CC(C)C)C(=O)NC(C(C)C)C(=O)N(C)C(CC(C)C)C(=O)NC(C)C(=O)NC(C)C(=O)N(C)C(CC(C)C)C(=O)N(C)C(CC(C)C)C(=O)N(C)C(C(C)C)C(=O)N1C (configuration not stated) | -6.27% |  |
| CCCCC(CC)COC(=O)c1ccc(N(C)C)cc1 (configuration not stated) | 0.837% |  |
| CC1(C)CO[C@@H](CC(=O)O)CN1 | -5.86% |  |
| O=C(C=Cc1cccc(S(=O)(=O)Nc2ccccc2)c1)NO | 49% |  |
| CN(C)[C@@H]1C(=O)C(C(=O)NCN2CCCC2)=C(O)[C@@]2(O)C(=O)C3=C(O)c4c(O)cccc4[C@@](C)(O)C3C[C@@H]12 (some centres not stated) | -13% |  |
| OC[C@@H](O)[C@@H](O[C@@H]1O[C@H](CO)[C@H](O)[C@H](O)[C@H]1O)[C@H](O)[C@@H](O)CO | -8.37% |  |
| CCC[C@@H](NC(=O)[C@@H]1[C@H]2CCC[C@@H]2CN1C(=O)[C@@H](NC(=O)[C@@H](NC(=O)c1cnccn1)C1CCCCC1)C(C)(C)C)C(=O)C(=O)NC1CC1 | 19.1% |  |
| O=C(O)c1ccccc1C(=O)Nc1ccc(S(=O)(=O)Nc2nccs2)cc1 | 8.47% |  |
| C=C1C[C@@]2(O)O[C@@]3(C[C@H]2C(C)C)[C@H](C)CC[C@H]13 | 18.1% |  |
| CNCC[C@@H](Oc1ccccc1C)c1ccccc1 | -17.6% |  |
| CCCCN(CCCC)CC(O)c1cc(Cl)cc2c1-c1ccc(Cl)cc1C2=Cc1ccc(Cl)cc1 (configuration not stated) | 12% |  |
| CCN1CCN(C(=O)N[C@H](C(=O)N[C@@H]2C(=O)N3C(C(=O)O)=C(CSc4nnnn4C)CS[C@@H]23)c2ccc(O)cc2)C(=O)C1=O | 19.4% |  |
| Cc1cc(O)c2ccccc2c1O |  | 34.7 µM (active) |
| CCC(=O)O[C@]1(C(=O)CO)CC[C@H]2[C@@H]3CCC4=CC(=O)CC[C@]4(C)[C@@H]3CC[C@@]21C | 38% |  |
| CCCOc1ccc2c(c1)CC[C@@H]1[C@@H]2CC[C@]2(C)C(OC)CC[C@@H]12 (some centres not stated) | 0.565% |  |
| O=C(O)C[C@H](O)C[C@H](O)C=Cc1c(C2CC2)nc2ccccc2c1-c1ccc(F)cc1 | -5.06% |  |
| CCC(Sc1nnc2c(n1)[nH]c1ccccc12)C(=O)N1c2ccccc2Sc2ccccc21 (configuration not stated) | 12.3% |  |
| CCNC(=O)Nc1ccc(Oc2ncnc(N)c2C=NOC)cc1Cl | -10.2% |  |
| NS(=O)(=O)c1cc(C(=O)NN2C[C@H]3[C@H]4CCC(C4)[C@H]3C2)ccc1Cl | 0% |  |
| CC(=O)C1=C(O)C=C2Oc3c(C(C)=O)c(O)c(C)c(O)c3C2(C)C1=O (configuration not stated) | 47.4% |  |
